# In PubChem BioAssay AID1851 (National Center for Advancing Translational Sciences (NCATS), 2009):
# The whole screen tested about 16,000 compounds, of which about 4,000 (25%) were called active. Another 26% or so got no clear call; they are omitted. These entries were drawn from the full list. Values without a mark were called inactive. Calls follow the shape of the dose curve; as a rule, active = well fitted curve in the direction sought with a large enough effect; inconclusive = small, poorly fitted or top-dose-only effect, or effect the other way; inactive = no such curve, though single readings can be large or run the other way.
# Biological target: Cytochrome P450 2C9 (Homo sapiens) (UniProt P11712)
# Test: Cytochrome panel assay with activity outcomes
# Settings: recombinant CYP, pro-luciferin dealkylation, luminescence, p450-cyp2c9; series mostly up to 57.1 µM
# % is scaled to controls: 0 for no effect and ±100 for the full control effect.
# Cytochrome P450 2C9 (Homo sapiens), sequence (P11712 whole entry, looked up): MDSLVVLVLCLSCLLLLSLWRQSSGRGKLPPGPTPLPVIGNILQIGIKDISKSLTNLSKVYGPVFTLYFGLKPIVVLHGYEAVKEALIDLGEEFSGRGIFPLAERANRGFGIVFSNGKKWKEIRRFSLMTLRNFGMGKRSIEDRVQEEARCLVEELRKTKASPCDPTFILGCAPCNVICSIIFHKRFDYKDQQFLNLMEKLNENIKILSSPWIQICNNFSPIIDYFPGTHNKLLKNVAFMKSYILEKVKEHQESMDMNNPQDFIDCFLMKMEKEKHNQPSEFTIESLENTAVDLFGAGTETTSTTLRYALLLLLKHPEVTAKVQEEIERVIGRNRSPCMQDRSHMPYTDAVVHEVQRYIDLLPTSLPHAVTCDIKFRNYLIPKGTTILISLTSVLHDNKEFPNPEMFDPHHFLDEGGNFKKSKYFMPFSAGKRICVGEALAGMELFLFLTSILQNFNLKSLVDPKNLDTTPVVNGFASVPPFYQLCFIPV
Compound,AC50,"activity, negative = inhibition"
N#Cc1ccc(CN2CCC3(CC2)CCN(C(=O)c2ccncc2)CC3)cc1,inactive,
COc1ccc(C(=O)NNC(=S)NC(=O)c2ccco2)cc1,7.08 µM (active),
Cn1cccc1C(=O)N1CCC2(CC1)CN(C(=O)Nc1ccccc1)C2,inactive,
CO[C@H]1COC(=O)CCC[C@H](C)[C@H](OC)COC(=O)C/C=C\[C@@H]1C,,25.3% [at 11.4 µM]
COc1nc(C)nc(Cl)c1NC1=NCCN1,inactive,
CNCC[C@H](Oc1ccccc1OC)c1ccccc1,inactive,
Cn1c(=O)c2c(nc(N3CCN(c4ccccn4)CC3)n2Cc2ccccc2Cl)n(C)c1=O,3.55 µM (active),
CS(=O)(=O)N(CC(=O)Nc1cccc(F)c1)c1cccc([N+](=O)[O-])c1,3.55 µM (active),
O=C(O)c1ccccc1C(=O)Nc1cc2c(cc1Br)-c1ccccc1C2=O,,-5.92% [at 11.4 µM]
O=C1c2cccnc2C(=O)N1Cc1ccc(F)cc1,inactive,
Cc1cccc(OCCSCc2nc3ccccc3[nH]2)c1,5.01 µM (active),
O=C(c1cnccn1)N1CCC2(CCCN(c3cccc(-c4ccccc4)c3)C2)CC1,20 µM (active),
COCCn1c(=O)c(-c2cccc(C#N)c2)nc2cnc(OCc3ccccc3)nc21,10 µM (active),
CCOC(=O)c1c(NC(=O)Nc2ccccc2)sc(C)c1C,3.55 µM (active),
NS(=O)(=O)c1nc(S(=O)(=O)O)c2[nH]cnc2n1,,-8.54% [at 11.4 µM]
N#CCCn1c(=O)c(CCc2ccccc2)nc2cnc(OCc3ccccc3)nc21,15.8 µM (active),
NNC(=O)c1ccc[n+](CCc2ccccc2)c1,,-1.12% [at 11.4 µM]
Cn1cnnc1SCC(=O)OCN1C(=O)c2ccccc2C1=O,inactive,
CCCC[C@@H]1C[C@H]1C(NC(=O)c1ccco1)c1ccc(C(=O)OC)cc1 (stereo partly drawn),0.794 µM (active),
CC(C)NC(=O)N1CCCC2(CCN(C(=O)c3cccn3C)CC2)C1,inactive,
N#CCSc1nc2cc(C(=O)N3CCCC3)ccc2c(=O)n1Cc1ccccc1,3.98 µM (active),
O=C(Nc1cnc2ccccc2c1)c1cccc(-n2cnnn2)c1,inactive,
O=S(=O)(Nc1ccc(Cc2ccncc2)cc1)c1cccs1,0.02 µM (active),
CC(=O)Nc1c(I)c(C(=O)N[C@H]2[C@@H](O)[C@H](O)[C@H](CO)O[C@@H]2O)c(I)c(N(C)C(C)=O)c1I,inactive,
CN1CCN(C(=O)c2ccc(-n3cccc3)cc2)CC1,inactive,

Compound,AC50,"activity, negative = inhibition"
COC(=O)N1CCC2(CCN(C(=O)Nc3cccc(F)c3)CC2)CC1,inactive,
COc1ccccc1CN1CCCC2(CCN(C(C)=O)CC2)C1,inactive,
CC(=O)OCCNC(=O)c1cccnc1,inactive,
N#Cc1cccc(-c2nc3cnc(N4CCOCC4)nc3n(C[C@H]3CCCO3)c2=O)c1,inactive,
COC(=O)[C@@]1(Cc2ccc(F)cc2)[C@@H]2[C@@H](CC(=O)[C@H]2CC(=O)C(=O)N(C)C)CN1C(=O)c1ccccc1,20 µM (active),
N#Cc1c(N)nc2c(c1-c1cccc(O)c1)CCCCCC2,8.91 µM (active),
COc1ccc(O[C@H]2C=C[C@@H](c3ccccc3)O[C@H]2COC(=O)CC/C(C)=N\O[C@@H](C)CN2CCCCc3nc(C)c(C)cc32)cc1,,-28.1% [at 11.4 µM]
FC(F)(F)c1nc2ccccc2nc1N/N=C/c1ccc(Cl)cc1,inactive,
CN(C)CCCNc1c(C(=O)O)cnc2c1cnn2C,inactive,
Brc1ccc(-c2csc(N3CCC(c4ccccc4)C3)n2)cc1 (stereo not drawn),10 µM (active),
C=CCn1c(SCc2ccccc2)nc2scc(-c3ccc(C)o3)c2c1=O,inactive,
COc1ccc(-c2cc(C(F)(F)F)nc(NCc3cccnc3)n2)cc1,5.62 µM (active),
CCC/C=C(\CCC)C(NS(=O)(=O)CC12CCC(CC1=O)C2(C)C)c1ccc(C(=O)OC)cc1 (stereo not drawn),15.8 µM (active),
CC1=NC(C)(C)Cc2ccccc21,inactive,
Cc1ccccc1NC(=S)NC(=O)c1cc(-c2ccccc2)nc2ccccc12,3.55 µM (active),
COCCNC(=O)c1onc(CSc2ccccc2F)c1C(=O)O,15.8 µM (active),
CCOC(=O)N/N=C1/C[C@@H](O)[C@@H](O)[C@@H]2[C@@H]3C(=O)N([C@@H](C)c4ccccc4)C(=O)[C@H]3CC[C@@H]12,,20.5% [at 11.4 µM]
COC(=O)N1CCC2(CCN(Cc3nccs3)CC2)CC1,inactive,
Cn1c(CN2CCOCC2)nnc1SCc1ccccc1,inactive,
COc1cccc(-c2nnc3sc(-c4ccc(C)cc4)nn23)c1,10 µM (active),
Cc1ccc2nc(NC(=O)COC(=O)CSc3nc(C)cc(C)n3)sc2c1,3.98 µM (active),
CCOC(=O)c1ccc(NC(=O)C2(c3ccc(OC)cc3)CCOCC2)cc1,5.62 µM (active),
COC(=O)c1sccc1NC(=O)CSc1ccc(Cl)cc1,15.8 µM (active),
O=S(=O)(N/N=C\C=C\c1ccccc1)c1ccc(Br)cc1,0.501 µM (active),
COc1ccc(NC(=S)N2CCN(C/C=C/c3ccccc3)CC2)cc1OC,inactive,

Compound,AC50,"activity, negative = inhibition"
CN(C)CCN(Cc1cccs1)c1ccccn1,inactive,
COc1ccc(OC)c(CNC(=O)CCNC(=O)Cn2ccc3ccccc3c2=O)c1,inactive,
Cc1nccn1C[C@@H]1CCc2c(c3ccccc3n2C)C1=O,inactive,
COc1cccc(-c2nnc3n2N=C(C(C)(C)C)CS3)c1,17.8 µM (active),
CCc1ccc(N2CC(C(=O)NC3=NCCS3)CC2=O)cc1 (stereo not drawn),12.6 µM (active),
CCOc1nc(NC(C)C)nc(NC(C)C)n1,inactive,
O=C1C=C(NCCN2CCOCC2)CC(c2ccccc2)C1 (stereo not drawn),inactive,
COc1ccc(CNC(=O)Cc2csc(Nc3nc(=S)[nH]c4ccccc34)n2)cc1,0.224 µM (active),
COCCn1c(=O)c(-c2cccc(C#N)c2)nc2cnc(Oc3ccccc3)nc21,7.94 µM (active),
CCNC(=O)CSc1nnc(C2CC2)n1-c1ccccc1,inactive,
O=C(CCN1CCc2ccccc2C1)Nc1ccc(F)cc1,inactive,
c1ccc(CN2CC[C@@H](CNc3ncnc4ccccc34)C2)cc1,,22.2% [at 11.4 µM]
COC(=O)N1CCC2(CCN(C(=O)Nc3ccccc3)CC2)CC1,inactive,
CN(C)CN1CSC(=S)N(CN(C)C)C1,3.16 µM (active),
CN1CCN(c2ncncc2-c2ccoc2)CC1,,17.1% [at 2.29 µM]
COc1ccccc1CNC(=O)Cn1nnc(-c2ccncc2)n1,7.94 µM (active),
C/C(=N\NC(=O)c1cccc(Br)c1)c1ccc(Br)cc1,inactive,
COCCn1c(=O)c(CCc2ccccc2)nc2cnc(Oc3cccc(Cl)c3)nc21,1 µM (active),
COc1ccc(NC(=O)/C(=C\c2cc(OC)c(OC)cc2[N+](=O)[O-])NC(=O)c2ccccc2)cc1,7.94 µM (active),
CC(C)N=c1scc(-c2ccco2)n1/N=C/c1ccc(O)c(O)c1,11.2 µM (active),
Clc1ccc(-c2nnc(-c3ccccc3)c(N3CCSCC3)n2)cc1,14.1 µM (active),
CC1CCN(CC[C@H]2CCCN2S(=O)(=O)c2cccc(O)c2)CC1,inactive,
COCCNC(=O)CCn1nc(-c2ccc(Cl)cc2)ccc1=O,inactive,
CN1CC[C@@]2(CCCN(C(=O)c3cccn3C)C2)C1,inactive,
c1cncc(-c2cncnc2-n2ccnc2)c1,,8.83% [at 2.29 µM]

Compound,AC50,"activity, negative = inhibition"
C[C@@H]1Cc2ccccc2N1NC(=O)c1ccc(Cl)c(S(N)=O)c1 (stereo partly drawn),inactive,
O=C(NCc1ccccc1)c1cccc(COc2cccc(Cl)c2)c1,17.8 µM (active),
Cn1cccc1C(=O)N1CCC[C@@]2(CCN(c3ccccc3)C2)C1,inactive,
Cc1cc(C)n(-c2ccc(C(=O)Nc3cc(C(F)(F)F)ccc3N3CCOCC3)cc2)n1,0.0794 µM (active),
CCNc1ccc(Br)cc(C(=O)/C=C/c2ccc3c(c2)OCO3)c1=O,11.2 µM (active),
C=CC[C@H](N)C(=O)O,inactive,
O=c1cnc2cnc(N3CCOCC3)nc2n1C1CC1,inactive,
O=[N+]([O-])c1cc(Cl)cc2c1nc(NCCO)c1ccccc12,,-0.585% [at 11.4 µM]
COc1ccc2nc(N3C(=O)CC(Cc4ccc(Cl)cc4)C3=O)sc2c1 (stereo not drawn),12.6 µM (active),
Cc1cccc(-c2noc(-c3cc4ccccc4oc3=O)n2)c1,inactive,
Cc1cccc(N(CC(=O)N2CCOCC2)S(C)(=O)=O)c1,inactive,
Cc1noc(C)c1-c1ccc2ncnc(N3CCN(C)CC3)c2c1,,-6.38% [at 2.29 µM]
Cc1ccc(-c2c(C)sc(NC(=O)C3C4CCC(O4)C3C(=O)O)c2C(=O)OC(C)C)cc1 (stereo not drawn),inactive,
COCCCNC(=O)CN(c1ccc(OC)cc1)S(=O)(=O)c1ccc(NC(C)=O)cc1,11.2 µM (active),
O=c1cc(-c2ccccc2)[nH]n1-c1ccc([N+](=O)[O-])cc1,10 µM (active),
CO[C@@H]1/C=C\O[C@]2(C)Oc3c(C)c(O)c4c(O)c(cc(O)c4c3C2=O)NC(=O)/C(C)=C\C=C/[C@H](C)[C@@H](O)[C@H](C)[C@H](O)[C@H](C)[C@H](OC(C)=O)[C@@H]1C,,-6.49% [at 11.4 µM]
CC(=O)Nc1ccccc1C(=O)C(=O)O,inactive,
c1ccc2[nH]c(NC3=NCCC3)nc2c1,inactive,
C=C(NC(=O)C(=C)NC(=O)c1csc(C2=N[C@@H]3c4csc(n4)[C@@H]4NC(=O)c5csc(n5)[C@@H]([C@](C)(O)[C@H](C)O)NC(=O)[C@@H]5CSC(=N5)/C(=C/C)NC(=O)[C@@H]([C@H](C)O)NC(=O)c5csc(n5)[C@]3(CC2)NC(=O)[C@@H](C)NC(=O)C(=C)NC(=O)[C@@H](C)NC(=O)[C@@H]([C@@H](C)CC)N[C@H]2C=Cc3c([C@H](C)O)cc(nc3[C@@H]2O)C(=O)O[C@H]4C)n1)C(N)=O,,-19.2% [at 25.6 µM]
C[C@@H](Cc1ccccc1)Nc1ncnc2c1ncn2[C@@H]1O[C@@H](CO)[C@H](O)[C@@H]1O,inactive,
COc1ccc(-c2cc(C3CCN(c4cc(Cl)nc(N)n4)CC3)[nH]n2)cc1,14.1 µM (active),
CC[C@@]12CCCN3CCc4c(n(c5ccccc45)[C@](O)(C(=O)OC)C1)[C@H]32,inactive,
CN(C)C(N)=NCCC[C@H](N)C(=O)O,inactive,
